Experimental data reported in PubChem BioAssay AID2315 (National Center for Advancing Translational Sciences (NCATS), 2010).
The whole screen tested about 290,000 compounds, of which about 27,000 (9.3%) were called active. Cut-off read from the data, not from the text of the source: active = inhibition mostly above about 28% (no sharp cut-off); inactive = mostly below about 43%. For the sample, actives were picked, then their nearest neighbours and some compounds at random.

experiment: A qHTS for Small Molecule Inhibitors of Shiga Toxin; settings: Vero cells, Shiga toxin protein synthesis inhibition reporter; at 38.7 µM, active compounds read high; note: 0% is about no effect

| SMILES | inhibition |
| --- | --- |
| O=C(Nc1ccccc1)c1ccc2nsnc2c1 | 64.7% (active) |
| Brc1ccccc1C1Nc2cccc3cccc(c23)N1 | -2.7% (inactive) |
| CCn1cc(CN2CCC(C(=O)Nc3cccc(-c4cccc(Cl)c4)c3)CC2)cn1 | -25.7% (inactive) |
| CS(=O)(=O)N1CCc2nc(-c3ccccc3)sc2C1 | 99.9% (active) |
| Cc1ccc(-c2nnc(SC(C)C#N)n2N)cc1 (stereo unspecified) | 12.2% (inactive) |
| Cc1ccc(CC2(O)CCN(CCOc3ccc(O)cc3)CC2)cc1 | -5.63% (inactive) |
| CN(Cc1ccccc1)C(=O)c1cccc(C(=O)N(C)Cc2ccccc2)c1 | -2.11% (inactive) |
| CCOC(=O)c1ccccc1NC(=O)CSc1nc2ccccc2c(=O)[nH]1 | -5.65% (inactive) |
| CC1CCN(C(=O)/C(=C\c2ccccc2)NC(=O)c2ccccc2)CC1 | 5.08% (inactive) |
| COc1ccccc1OCCOc1ccc(/C=N/n2cnnc2)cc1 | -21.9% (inactive) |
| CS(=O)(=O)N1CCc2cc(C(=O)Nc3ccccc3Br)ccc21 | 50.7% (active) |
| Cc1nn(-c2ccccn2)c2c1C(c1ccncc1)C1=C(CC(C)(C)CC1=O)N2 (stereo unspecified) | -3.23% (inactive) |
| CCOc1ccc(NC(=O)Nc2cc(C)on2)cc1 | 91.1% (active) |
| CSCCC(Nc1nc2ccccc2s1)C(=O)O (stereo unspecified) | -3.96% (inactive) |
| Cc1cc(N2C(=O)C(O)=C(C(=O)c3ccc(C)o3)C2c2ccc(OCc3ccccc3)cc2)no1 (stereo unspecified) | -3.21% (inactive) |
| O=C(CSc1nccc(=O)[nH]1)Nc1ccc(N2CCOCC2)c(Cl)c1 | -5.56% (inactive) |
| Cc1cc(Nc2ccccc2)n(CCC#N)n1 | -1.92% (inactive) |
| CCC(C)N1C(=S)SC(C)(C)C1N(O)C(=O)NC1CCCCC1 (stereo unspecified) | -10.6% (inactive) |
| O=C(NCC(=O)N1CCN(c2ccccc2O)CC1)c1ccc2ccccc2c1 | 22.1% (inactive) |
| COc1cc(S(=O)(=O)N2CCN=C2c2ccccc2)ccc1Cl | -4.87% (inactive) |
| COc1cccc2cc(-c3cc(=O)oc4cc(C)c(O)cc34)oc12 | 0.992% (inactive) |
| Cc1ccn(CCC(=O)N2c3ccccc3CC2C)n1 (stereo unspecified) | -3.39% (inactive) |
| O=c1c(-c2ccc(Cl)cc2)[n+]([O-])c2ccccc2n1OCc1nc2ccccc2[nH]1 | 59.6% (active) |
| COc1ccc(CN2CCC(=O)c3ccccc3S2(=O)=O)cc1 | -3.72% (inactive) |

| SMILES | inhibition |
| --- | --- |
| Cc1oc2cc3oc(=O)ccc3cc2c1C | 40.7% (active) |
| Clc1ccc(C[n+]2cc(-c3ccccc3)n3c2CCC3)cc1 | 12.3% (inactive) |
| CC(C)NC(=O)C(c1ccc(F)cc1)N(C(=O)CCC(=O)Nc1ccccn1)c1ccccc1F (stereo unspecified) | -8.5% (inactive) |
| Cc1cc(C(=O)N/N=C\C(Br)=C\c2ccccc2)c(C)o1 | 54.6% (inactive) |
| CCOC(=O)c1cc2c(nc1NC(=S)Nc1ccccc1)CC(C)(CC)OC2 (stereo unspecified) | -8.83% (inactive) |
| CCOc1ccc(-c2noc(CCC(=O)NC3CCCC3)n2)cc1OC | -7.65% (inactive) |
| O=C1C(=O)N(CCN2CCOCC2)C(c2cccc(Cl)c2)/C1=C(/O)c1ccc2c(c1)OCO2 (stereo unspecified) | -5.97% (inactive) |
| CC(=O)Nc1ccc(NC(=O)C2CCCN2S(=O)(=O)c2cccc(C(F)(F)F)c2)cc1 (stereo unspecified) | -1.36% (inactive) |
| CCC(C)(C)NC(=O)C(c1ccc(O)cc1)N(Cc1ccco1)C(=O)CCC(=O)Nc1ccccn1 (stereo unspecified) | -12.1% (inactive) |
| Cc1cccc(N(C(=O)c2sc(C)nc2C)C(C(=O)NCC2CCCO2)c2ccccc2)c1 (stereo unspecified) | -10.3% (inactive) |
| OC(c1nc2ccccc2[nH]1)C(O)C(O)C(O)c1nc2ccccc2[nH]1 (stereo unspecified) | 19.2% (inactive) |
| CC(=O)Nc1ccc(C(=O)OCC(=O)Nc2ccc([N+](=O)[O-])cc2C(F)(F)F)cc1 | 14.6% (inactive) |
| Cc1ccc(C)c(NC(=O)c2ccc(OC(=O)c3ccco3)cc2)c1 | 32.9% (inactive) |
| CN(C)CCOC1c2ccccc2-c2ccccc21 | -5.07% (inactive) |
| O=c1[nH]c(-c2cccs2)nc2ccccc12 | 32.8% (inactive) |
| O=C(CCOc1ccccc1)NCc1ccccc1 | -3.66% (inactive) |
| O=C(CCN1C(=O)C2C3CCC(C3)C2C1=O)Nc1ccc(Cl)cc1Cl (stereo unspecified) | 30.5% (inactive) |
| COc1ccc(CCNCc2c(-c3ccccc3)n(C)c3ccccc23)cc1 | 11.5% (inactive) |
| CN(CC(=O)Nc1c(Cl)cccc1Cl)C(=O)c1ccncc1 | -30.3% (inactive) |
| O=S(=O)(Nc1ccccc1)c1ccc(NS(=O)(=O)c2cccs2)cc1 | -2.44% (inactive) |
| COc1ccc(OC)c(CCNC(=O)c2nn(C)c3c2CS(=O)(=O)c2ccccc2-3)c1 | -4.81% (inactive) |
| Cc1ccc2c(CSc3nncs3)cc(=O)oc2c1 | 120% (active) |
| Cc1cc2cc3c(cc2nc1SCC(=O)Nc1c(C)cccc1C)CCC3 | -6.77% (inactive) |
| Cc1ccc(NC(=O)Nc2ccc3oc(C)nc3c2)cc1 | 144% (active) |

| SMILES | inhibition |
| --- | --- |
| Cc1cc(C)c(OCCN2CC(C)OC(C)C2)c(Br)c1 (stereo unspecified) | 14.6% (inactive) |
| COc1ccc(Nc2nc(-c3cccnc3)nc3ccccc23)cn1 | -3.47% (inactive) |
| Cc1nc2c(c(=O)n1Cc1ccco1)c1nc3ccccc3nc1n2Cc1ccccc1 | -14% (inactive) |
| O=C(CNC(=O)OCc1ccccc1)NC1CCCCNC1=O (stereo unspecified) | -7.21% (inactive) |
| Cc1ccc(-n2nc3cc(C)c(NC(=O)c4cccnc4)cc3n2)cc1 | 49% (active) |
| COc1ccc(C(=O)NCc2cn3ccccc3n2)cc1 | 8.12% (inactive) |
| O=C(NC(Cc1c[nH]c2ccccc12)C(=O)N/N=C/c1ccc(Br)cc1)c1cccs1 (stereo unspecified) | -8.84% (inactive) |
| COc1ccc2oc(=O)c(C(=O)N3CCCC3)cc2c1 | -3.3% (inactive) |
| COc1cccc2c(C)c(C(=O)O)[nH]c12 | -35.1% (active) |
| COC(=O)c1sccc1NS(=O)(=O)c1ccc(F)cc1F | 11.9% (inactive) |
| COc1cc(CN2CCC(C(N)=O)CC2)ccc1OCc1ccccc1 | 50.5% (active) |
| CCc1ccc(NC(=O)CN2C(=O)COc3ccc(S(=O)(=O)N4CCCC4)cc32)cc1 | -5.17% (inactive) |
| COc1cc(/C=N/NC(=O)c2ccc(N3CCCC3=O)cc2)ccc1O | 56.5% (active) |
| CCC(=O)N1c2ccc(S(=O)(=O)NCc3ccco3)cc2CC1C (stereo unspecified) | 12.8% (inactive) |
| O=C(CCC(=O)Nc1ccccc1)N/N=C/c1ccccc1F | 144% (active) |
| COc1cc(-c2cc(C(=O)OCC(=O)Nc3ccc4c(c3)OCO4)c3ccccc3n2)cc(OC)c1OC | 3.34% (inactive) |
| Cc1ccc(CC2CC(=O)N(c3cc(C)ccc3C)C2=O)cc1 (stereo unspecified) | -11.4% (inactive) |
| O=C(NCc1ccc(Cl)cc1)C1CCN(S(=O)(=O)c2cccs2)CC1 | 4.43% (inactive) |
| CCN(CC)c1ccc(NC(=O)CCc2nnc3ccc(N4CCCCC4)nn23)c(C)c1 | -1.98% (inactive) |
| Nc1[nH][nH]c(=O)c1N=Nc1ccc2c(c1)OCO2 | 74.5% (active) |
| Nc1nc(NCc2ccccc2)n(-c2ccccc2)n1 | -6.24% (inactive) |
| CC/C(C)=N/Nc1nc2sc3c(c2c(=O)[nH]1)CC(C)(C)OC3 | 42.5% (active) |
| CN(CC(=O)Nc1ccccc1F)CC(=O)Nc1ccccc1Br | 13% (inactive) |
| Clc1cc(NC2CCCCC2)ncn1 | -10.3% (inactive) |

| SMILES | inhibition |
| --- | --- |
| CC(=O)Nc1ccc(S(=O)(=O)N(C)c2nc3ccccc3nc2Cl)cc1 | 21.4% (inactive) |
| O=C(Nc1nnc(Cc2ccccc2)s1)c1cnccn1 | -3.24% (inactive) |
| COc1ccc(NS(=O)(=O)c2ccc3oc(SCC(N)=O)nc3c2)cc1 | -13.2% (inactive) |
| CC(=O)c1cc(CN2CCC(C(=O)Nc3cccc(-c4cscn4)c3)CC2)cs1 | 12.4% (inactive) |
| COC(=O)c1ccc(COc2ccc(/C=C/C(=O)c3ccc(OC)c(CSCC(=O)O)c3)cc2OC)cc1 | 10.1% (inactive) |
| CCCSc1nc2[nH]ncc2c(=O)[nH]1 | -9.31% (inactive) |
| COc1ccc(C2Nc3ccccc3C(=O)N2c2ccc(Cl)cc2)cc1Cn1cc([N+](=O)[O-])cn1 (stereo unspecified) | 115% (active) |
| O=C(CSc1ncn[nH]1)Nc1nc(-c2cccc([N+](=O)[O-])c2)cs1 | 8.25% (inactive) |
| COc1ccc(CNC(=O)C2CCN(C(=O)c3ccccc3)CC2)cc1 | -21.8% (inactive) |
| O=C(O)c1ccc(NC(=O)c2ccc(COc3ccc(Cl)cc3)o2)cc1 | -8.9% (inactive) |
| CCc1ccc(NC(=O)COC(=O)c2cccs2)cc1 | 51.4% (active) |
| Cc1ccccc1CNC(=O)CCC(=O)N1Cc2ccccc2Oc2ncccc21 | 13.6% (inactive) |
| CCN(CC)CCCNC(=O)c1cn(C)c2ccc(S(=O)(=O)N(C)C3CCCCC3)cc2c1=O | -11.8% (inactive) |
| COc1cnc(-c2ccccn2)nc1Oc1ccc(C(C)(C)C)cc1 | 1.11% (inactive) |
| C=CCSc1nc2c(c(=O)[nH]c(=O)n2C)n1Cc1ccccc1 | -6.62% (inactive) |
| Cc1cccc(C)c1NC(=O)C(Cl)C(=O)c1ccccc1 (stereo unspecified) | -15.6% (inactive) |
| CCC1C/C(=C/c2cccs2)C(=O)/C(=C/c2cccs2)C1 (stereo unspecified) | -3.18% (inactive) |
| C=CCN1C(=O)C2(OCCCO2)c2cccc(Cl)c21 | -3.46% (inactive) |
| CCOC(=O)c1cccc(NC(=O)CCc2nnc3ccc(N4CCOCC4)nn23)c1 | -1.45% (inactive) |
| Cc1ccc(OCCCn2c(=O)oc3ccccc32)cc1 | 52.4% (active) |
| O=C(CN1CCN(c2ccccc2F)CC1)c1ccc2c(c1)OCO2 | 53% (active) |
| Cn1c(=NC(=O)CSCC(=O)N2CCCCC2)sc2ccccc21 | 20.2% (inactive) |
| CCc1ccccc1NC(=O)c1cc(-c2ccc3c(c2)OCO3)on1 | 25.8% (inactive) |
| Cc1ccc2c(C)c(C(=O)N(C)CCC3CCCCO3)oc2c1C (stereo unspecified) | 55.6% (inactive) |
